Compound activity from PubChem BioAssay.
Only a selection was taken, and hits are over-represented in it overall.
LmPK inh – LmPK (Leishmania mexicana) enzyme inhibition | Potency, µM (highest dose often 57.5 µM), most hits filed as inhibitors | actives 0.37% (n = 290,000) | Q27686 | purified LmPK, Kinase-Glo ATP luminescence, 1 h
Target sequence (Q27686 whole entry, looked up): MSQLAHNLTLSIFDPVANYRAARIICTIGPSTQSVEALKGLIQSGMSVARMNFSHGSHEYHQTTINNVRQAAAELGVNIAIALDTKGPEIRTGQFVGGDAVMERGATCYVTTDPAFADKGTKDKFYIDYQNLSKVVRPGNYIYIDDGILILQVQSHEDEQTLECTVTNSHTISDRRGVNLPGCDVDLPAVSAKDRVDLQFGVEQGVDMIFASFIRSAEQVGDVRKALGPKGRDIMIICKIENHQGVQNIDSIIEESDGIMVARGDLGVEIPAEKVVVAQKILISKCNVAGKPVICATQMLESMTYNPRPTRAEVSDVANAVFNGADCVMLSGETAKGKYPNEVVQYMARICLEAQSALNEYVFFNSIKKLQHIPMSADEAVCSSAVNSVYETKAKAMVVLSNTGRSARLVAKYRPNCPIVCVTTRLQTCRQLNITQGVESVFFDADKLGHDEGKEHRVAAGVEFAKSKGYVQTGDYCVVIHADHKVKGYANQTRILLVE
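qHTS format; LmPK 0.1 nM; substrates PEP 0.5 mM and ADP 0.1 mM. One-hour room-temperature incubation, then coupled luciferase luminescence; 0.5 nM enzyme wells mark activation.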
Tb PYK inh – blocks Trypanosoma brucei pyruvate kinase. TbPYK enzyme, Kinase-Glo Plus ATP luminescence, 45 min. actives 0.12% (n = 410,000). Potency, µM (series often up to 76.8 µM), usual class: inhibitors; further: nearly all actives have a fitted effect of over 50% in size
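Enzyme and substrate buffer are dispensed first and compound is pin-transferred. ADP at 130 uM final then starts the reaction, which runs 45 min at room temperature. Detection reagent is added for 10 min before luminescence is imaged.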
Shiga toxin inh – inhibitors of Shiga toxin in Vero cells. Vero cells, Shiga toxin protein synthesis inhibition reporter. inhibition, % at 38.7 µM. actives 9.2% (n = 290,000). AID 2315; in the data active means inhibition mostly above about 28%, no sharp cut-off; inactive means mostly below about 43%
CHX counter – counter-screen for Shiga toxin inhibitors: cycloheximide protein synthesis inhibition; actives 12% (n = 300,000); cell reporter, cycloheximide protein synthesis inhibition counterscreen; max response, %; in the data active means max response mostly above about 13%, no sharp cut-off; inactive means mostly below about 14%; further: read at 38.3 µM for the half of the compounds with a filed dose
RE007 growth inh – less growth of the S. pombe RE007 Vpr strain. S. pombe RE007 Vpr strain, BacTiter-Glo ATP luminescence, 24 h. Potency, µM (top dose mostly 92.2 µM), usual class: inhibitors. actives 0.21% (n = 360,000). AID 651644; active means well fitted falling curve with a large enough effect; inconclusive means small, poorly fitted or top-dose-only effect; inactive means no such curve, though single readings can be large or run the other way; further: nearly all actives have a fitted effect of over 50% in size
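Fission yeast RE007 carrying one integrated HIV-1 vpr copy, seeded at OD 0.01 in PMG+AL medium with 23 nL pinned compound. Grown 24 h at 30 degrees; viability read by BacTiter-Glo luminescence after 5 min.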
FBPA Giardia inh – Giardia lamblia aldolase inhibition | AID 2451 | Potency, µM (doses to about 59.6 µM), most hits filed as inhibitors | actives 0.71% (n = 290,000) | A8B2U2 | purified Giardia FBPA; further: nearly all actives have a fitted effect of over 55% in size
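40 nM FBPA preincubated 10 min at RT with compound (up to 57.5 uM final), then substrate plus GAPDH/TPI/NAD/arsenate coupling and diaphorase/resazurin added. Fluorescence read after 20 min at RT, 525/598 nm.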
Numbers stand for hits; . = inactive; ? = inconclusive; / = no result shown; [ ] = dose if it differs, or a comment. Unless noted, the call rests on the fitted dose curve; in most records, active means well fitted curve in the direction sought with a large enough effect; inconclusive means small, poorly fitted or top-dose-only effect, or another doubt; inactive means no such curve, though single readings can be large; an effect the other way counts as inactive or inconclusive.

SMILES	LmPK inh	Tb PYK inh	Shiga toxin inh	CHX counter	RE007 growth inh	FBPA Giardia inh
O=P1(O)Oc2c(c(-c3ccccc3)cc3ccc4ccccc4c23)-c2c(-c3ccccc3)cc3ccc4ccccc4c3c2O1	/	/	/	/	/	.
CC(=O)Nc1ccc(NC(=O)COC(=O)c2ccco2)cc1	.	.	.	.	.	.
O=C(Nc1ccc(Cl)c([N+](=O)[O-])c1)c1ccco1	.	.	.	20	?	.
O=C(O)[C@H](Cc1ccccc1)N1Cc2ccccc2C1=O	.	.	.	.	.	.
CN(C)/C=N/C(=S)Nc1ccc(Cl)cc1	.	.	65	35	.	.
CN(C)CCN(C(=O)c1ccc2ccccc2c1)c1nc2ccc(F)cc2s1	.	.	.	18.1	.	?
COc1cccc(CNc2cccc(C(F)(F)F)c2)c1O	.[11.5 µM]	.	.	.	.	.
O=C(CNC(=O)c1cccs1)c1ccc(Cl)cc1	.	.	79	37	.	.
COc1ccc(C2Nc3ccccc3C(=O)N2c2ccc(C)cc2)cc1COc1ccccn1 (centres undefined)	.	.	.	37	.	.
CC(C)c1onc(-c2c(Cl)cccc2Cl)c1COc1ccc(/C=C/c2cccc(C(=O)O)c2)c(Cl)c1	/	.	60	36	/	.
Cc1nc2oc3ccccc3c(=O)c2cc1C(=O)O	.	.	.	.	.	.
CCC(=O)N/C(=N/c1nc(C)cc(C)n1)Nc1ccccc1	.	.	.	.	.	.
COc1cc(NC(=O)CCc2c(C)nc3c(c(C)nn3-c3ccccc3)c2C)cc(OC)c1OC	/	.	/	/	/	/
CCOC(=O)c1ccc(-c2cccc(C(F)(F)F)c2)nc1C	.	.	.	16.9	.	.
O=C(NNC(=S)Nc1ccccc1C(F)(F)F)c1ccc(Br)o1	.	.	100.9	29.6	.	.
Cc1cc(C)c2sc(NC(=O)c3ccc(N4C(=O)CCC4=O)cc3)nc2c1	.	.	.	.	.	.
Cc1ccccc1-c1nc2sc(-c3ccccc3)cc2c(=O)o1	.	.	.	.	.	.
CC1(C)OC[C@@H]2O[C@@]3(C(=O)O)OC(C)(C)O[C@@H]3[C@@H]2O1	/	.	/	/	/	/
Cc1ccc2oc(Nc3nc(C)c(C)c(C)n3)nc2c1	.	.	88	37	.	.
O=C(CN1CCN(CC(=O)Nc2ccccn2)CC1)Nc1ccccn1	.	.	.	.	.	.
CN(C)CCCN(C(=O)c1ccco1)c1nc2cc3c(cc2s1)OCO3	.	.	.	11.9	.	.
Cc1ccc(NC2=NCC(=O)N2C2CCCC2)cc1C	.	.	.	.	.	.
COc1cccc2cc(C(=O)N3CCCCC3C)c(=O)oc12 (centres undefined)	.	.	.	.	.	.
CCNc1ncc2nc(-c3ccccc3)c(=O)n(C[C@H]3CCCO3)c2n1	/	/	/	/	/	.
O=C(Cn1nnc(-c2ccccc2)n1)Nc1ccc2c(c1)OCO2	.	.	.	.	.	.
SMILES	LmPK inh	Tb PYK inh	Shiga toxin inh	CHX counter	RE007 growth inh	FBPA Giardia inh
COc1ccc(NC(=O)c2ccco2)cc1NC(=O)c1ccccc1F	.	.	.	.	.	.
CC(C)(C)OC(=O)N1CCC(c2c(C(=O)NCc3ccc4c(c3)OCO4)cnn2-c2ccccc2Cl)CC1	/	.[15.4 µM]	/	/	/	/
COc1ccc(C(=O)NC(=S)N(C)C2CCCCC2)cc1	.	.	50	36	.	/
Cc1cc(=O)n2[nH]c(-c3ccccc3)cc2n1	.	.	66	.	.	.
COc1ccccc1N1CCN(C(=O)c2cc3c(=O)oc4ccccc4c3s2)CC1	/	.	/	/	/	/
COc1ccc(OC)c(NC(=O)c2cc3cccc(OC)c3oc2=O)c1	/	.	/	/	/	/
Cc1c(C(=O)NC(=S)NCC(C)C)oc2ccccc12	.	.	.	17	.	.
CCCCOC(=O)Nc1ccc2c(C)cc(=O)oc2c1	.	.	59	52	.	.
COc1cccc2c(Cl)c(CC=C(Cl)Cl)c(C)nc12	.	.	.	.	.	.
NC(=S)N/N=C/c1ccc(-c2cccc([N+](=O)[O-])c2)o1	.	.	.	14	.	.
COC(=O)C1=C(C(=O)OC)C2OC1c1cc3ccccc3cc12	/	28.2µM	/	/	35.5µM	/
CC(CNC(=O)c1ccccc1Cl)c1ccccc1 (centres undefined)	.	.	36	34	.	.
CCOc1ccc(Oc2cc(NC(=O)c3ccco3)cc([N+](=O)[O-])c2)cc1	.	.	.	.	.	.
CC(=O)Nc1nnc2n1CCS2	/	.	/	/	/	/
CCOc1ccccc1NS(=O)(=O)c1cc2[nH]c(=O)c(=O)[nH]c2cc1C	/	.	/	/	/	/
NNC(=O)c1ccc(Cn2cc(Cl)cn2)o1	.	.	.	18	.	.
O=C(NC(=S)NCc1ccc(-c2nc3ccccc3s2)cc1)c1ccco1	.	.	64	30	.	.
Cc1ccc(SCCC(=O)N2CCCC2)cc1	.	.	86	43	.	.
Cc1cnc(NC(=O)C2CC=CCC2)s1 (centres undefined)	.	.	45	24	.	.
Cc1cccc(C(=O)Nc2ccc(N3CCN(S(C)(=O)=O)CC3)cc2)c1	.	.	73	22	.	.
CCC(=O)Nc1ccc(-c2nnc3c4ccccc4c(C)nn23)cc1	/	.	/	/	/	/
O=C(CCn1c(=S)oc2ccccc21)N1CCCCC1	.	.	.	26	.	.
O=C(NCc1ccc(F)cc1)Nc1ccccc1	.	.	79	37	.	.
COc1cccc2cc(-c3nnc(-c4ccc(Cl)cc4)o3)c(=O)oc12	/	.	/	/	/	/
COC(=O)c1ccc(NC(=O)CC2C(=O)N(c3ccccc3)C(=O)N2Cc2ccc(F)cc2)cc1 (centres undefined)	/	.	/	/	/	/
SMILES	LmPK inh	Tb PYK inh	Shiga toxin inh	CHX counter	RE007 growth inh	FBPA Giardia inh
C/C(=N\Nc1nncc2ccccc12)c1cccc(OC(F)F)c1	.	.	65.4	20.4	.	.
CC1(C)COC(c2coc3ccccc3c2=O)OC1	.	.	87	46	.	.
Cc1ccc(NC(=O)/C(C#N)=C/c2ccccc2C(F)(F)F)cc1	.	.	.	27	.	.
O=C1CC(SCc2nc3ccccc3[nH]2)C(=O)N1c1ccc(F)cc1 (centres undefined)	.	.	.	.	?	.
CC(C)c1ccc(C(=O)NCc2ccc(Cl)cc2)cc1	.	.	140.7	73.7	.	.
COc1ccc2[nH]c(C(=O)Nc3ccc(C)c(F)c3)cc2c1	.	.	69.5	35.8	.	.
COc1cnc(-c2ccccn2)nc1Oc1ccccc1Cl	.	.	.	29.6	.	.
Nc1nc(Cl)cc(Sc2ccc3ccccc3c2)n1	.	.	.	.	.	.
CCOc1ccc(NC(=O)c2c(C)nn(-c3ccc(F)cc3)c2-n2cccc2)cc1	/	.	/	/	/	/
CCCCCCCC/C=C\CCCCCCCCOC[C@H](COP(=O)([O-])OCC[N+](C)(C)C)OC(C)=O	/	/	/	/	/	.
COc1ccc(N2CCCC2)c(NC(=O)c2ccc(Br)o2)c1	.	.	.	.	.	.
N/C(=N\OC(=O)COc1ccc2ccccc2c1)c1cccnc1	.	.	52	24	/	.
CCC(C)C(=O)O[C@H]1C[C@@H](C)C=C2C=C[C@H](C)[C@H](CC[C@@H]3C[C@@H](O)CC(=O)O3)C21 (some centres undefined)	/	/	/	/	/	.
